This is one part of a sample in which hits are shown more often than they occur.
Pf Dd2 inh: inhibitors of Plasmodium falciparum Dd2 growth; P. falciparum Dd2 growth, SYBR Green, 72 h; 4.3% of 120,000 active; Potency, µM (top dose mostly 28.9 µM), inactives show at the highest dose activity, negative = inhibition, hits mostly inhibitors; AID 1347417; active = well fitted inhibition curve with a large enough effect;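 note: plate controls were DMSO vehicle for no effect and reference drug for full effect; nearly all actives have a fitted effect of over 65% in size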
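Readout: SYBR Green fluorescence, 485 nm excitation, 535 nm emission, after ~16 h lysis at 37C. Before that, Dd2-infected red cells (2.5% hematocrit) grew 72 h with compound, 29 uM top final concentration.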
Starred values were filed as active, the others as inactive; i = inactive; [ ] = another dose, or the depositor's remark. Potency is the fitted concentration of half-maximal effect.

SMILES | Pf Dd2 inh
CS(=O)(=O)N1CCC(OC2CCN(C(=O)Nc3ccc(F)cc3F)CC2)CC1 | 17.0%
COCc1cc(C[C@@H]2C[C@H](NCc3cccnc3)C2(C)C)no1 | -9.3%[44.1 µM]
O=C(Nc1ccc(F)cc1F)c1cc2ccc3cccnc3c2[nH]1 | 24.8%
O=C(CN1CC2CC(C1)[C@H]1CCCC(=O)N1C2)NCCN1CCOCC1 (stereo partly drawn) | 11.5%
Oc1ccccc1CN1CCNc2cc(Nc3cccnc3)ncc2C1 | 8.91µM*
Cc1ccc(-c2nc3ccccn3c2Nc2ccc3c(c2)OCO3)cc1 | 40.6%[0.594 µM]
COc1ccc(CNC(=O)c2ccc3c(c2)N(Cc2ccccc2F)C(=O)c2ccccc2S3(=O)=O)cc1 | i
CCN1CCC(N(Cc2cccc(OC)c2)C(=O)Nc2ccc(C)cc2Cl)CC1 | -14.4%
COc1ccc(CC(=O)N2CC(C(=O)NCCc3ccncc3)C3(CCOCC3)C2)cc1 (stereo not drawn) | -10.1%
COc1cccc(CN2Cc3cc(NC(=O)c4cccc(F)c4)ccc3OC(C)C2=O)c1 (stereo not drawn) | i
Cc1c(Cl)cccc1-n1ncc(C(=O)N2CCOCC2)c1C1CCN(C(=O)OC(C)(C)C)CC1 | -5.5%
CCn1nccc1C(=O)N1CC(Oc2ccc(-c3nc(C)no3)cc2)C1 | 69.5%[5.79 µM]
COCCNC(=O)C[C@@H]1O[C@H](CNC(=O)Nc2cccc(F)c2)[C@@H](O)[C@H]1O | 20.9%[44.1 µM]
CCC(CC)CN1CC2(CCN(C(=O)c3cn4cccnc4n3)CC2)OC1=O | -12.1%
COc1ncccc1C(=O)N1CCCC(c2nnc(Cn3ccnc3)n2C)C1 (stereo not drawn) | -17.8%
O=C(Cc1ccc(F)cc1)N1CCN(c2nc3ncccc3o2)CC1 | i
CC(C)(CC(=O)O)CC(=O)N1CCN2C(=O)N(Cc3ccccc3)C(=O)[C@H]2C1 | -10.2%[44.1 µM]
COc1cccc(N2CCN(C(=O)C3CCCN(Cc4cccnc4)CCC(=O)NCC3)CC2)c1 (stereo not drawn) | 3.98µM*
Cc1ccc(Cl)cc1N1CCN(C(=O)c2cnn(C(C)(C)C)c2C2CCN(C(=O)OC(C)(C)C)CC2)CC1 | 7.94µM*
CC(=O)NC[C@H]1CCN(S(=O)(=O)c2ccc(C#N)cc2)C[C@H]1N(C)C | -2.6%
CC1=C[C@@H](CNC(=O)c2cnccn2)[C@H](C(C)C)C[C@H]1Cc1nc2ccccc2n1C | 8.91µM*
CCOc1cc(C2C(C(=O)OC)=C(C)NC3=C2C(=O)c2ccccc23)ccc1OC (stereo not drawn) | 10µM*
COc1ccc(NC(=O)N2CCCC(c3nn[nH]n3)C2)cc1 (stereo not drawn) | 17.3%
O=C(Nc1ccccc1)c1cccc2c(=O)c3c([nH]c12)CCCC3 | 4.47µM*
CCC1Oc2ccc(NC(=O)c3ccccc3F)cc2CN(Cc2ccc(OC)cc2)C1=O (stereo not drawn) | i
SMILES | Pf Dd2 inh
CC1=C[C@@H](CNC(=O)c2ccccc2)[C@H](C(C)C)C[C@H]1CC(=O)N1CCN(C)CC1 | i
Cc1cc(NC(=O)CN2C(=O)NC(c3ccc(Cl)cc3)C3=C2COC3=O)no1 (stereo not drawn) | i
CC(=O)Nc1ccc(CN2CCN3C(=O)N(Cc4ccccc4)C[C@H]3C2)cc1 | i
COc1ccc(CCNC(=O)C2CCCCC(=O)N2C)cc1OC (stereo not drawn) | 135.3%
Cc1cccc(NC(=O)c2c(C)oc3ncnc(N4CCCCC4)c23)c1C | -7.4%
O=C(c1ccccc1Cl)N1CCC(n2c(=O)[nH]c3ccccc32)CC1 | -1.3%
Cc1ccccc1Cn1c(=O)n(CC2CCC(C(=O)N3CCOCC3)CC2)c(=O)c2sccc21 (stereo not drawn) | -18.5%
CNC(=O)c1cn2c(n1)CN(C(=O)c1cccnc1)CC2 | 6.2%[44.1 µM]
CCn1cc(CN2CCC([C@@H]3CNC[C@H]3CO)CC2)c(C)n1 | 54.5%
Oc1ccc(-c2nc(C3CC3)nc3c2CCN(Cc2ccc(F)cc2)CC3)cc1 | 3.98µM*
CC(C)(C)CN1CCNc2cc(Nc3cccnc3)ncc2C1 | -19.9%[44.1 µM]
CC(C)CCNC(=O)CC1Sc2ncccc2N(C)C1=O (stereo not drawn) | -19.8%
CN1C(=O)CC(C(=O)O)C12CCN(Cc1cn(C)nc1-c1ccccc1)CC2 (stereo not drawn) | -6.7%
COCC1CN(C(C)=O)CC12CCN(S(=O)(=O)c1ccc(F)cc1)CC2 (stereo not drawn) | i
O=C(c1ccc2ncccc2c1)N1CC2CC(C1)[C@H]1CCCC(=O)N1C2 (stereo partly drawn) | 5.7%
O=C(CC1CCCCN(Cc2ccccc2)C1=O)Nc1ccc(F)cc1F (stereo not drawn) | -3.2%
Cn1c(-c2ccc(CN3CCc4[nH]cnc4C3C(=O)O)o2)nc2ccccc21 (stereo not drawn) | -9.9%
O=C(c1ccccc1Cl)N1CCC2(CC1)CCN(Cc1cccs1)c1ccccc1O2 | 10µM*
Cc1ccc(CNC(=O)c2noc(-c3ccc4c(c3)OCO4)n2)cc1 | i
COC(=O)C1CCN([C@H]2[C@@H]3OC[C@@H](O3)[C@@H](NC(=O)Nc3cccc(OC)c3)[C@@H]2O)CC1 | 5.8%
O=C(O)Cn1ccc2cc(OCCc3cccc(-c4ccc(F)cc4)c3)cnc21 | -23.5%[44.1 µM]
CCN1CCN(Cc2cn(-c3ccccc3F)nc2-c2cc(C)sc2C)CC1 | 11.2µM*
COC(=O)c1cc2n(n1)CCN(C(=O)Cc1[nH]nc3ccccc13)C2 | -16.4%
CC(C)NC(=O)N1Cc2ccccc2OC2(CCN(C(=O)c3ccc4[nH]ccc4c3)CC2)C1 | 10µM*
CC(=O)N1CCN2C(=O)N([C@@H](C)c3ccccc3)C(=O)[C@@H]2C1 | -17.8%[44.1 µM]
SMILES | Pf Dd2 inh
COc1cccc(NC(=O)c2ccc3c(c2)C(O)CCCCCN3C)c1 (stereo not drawn) | -9.3%
O=C(C1CC(=O)N(c2n[nH]c3ccccc23)C1)N1CCC(c2noc3cc(F)ccc23)CC1 (stereo not drawn) | i
Cc1cccc(-c2noc(-c3nc(C)no3)n2)c1 | 22.0%
Cc1noc(C)c1S(=O)(=O)N1CCCCCCNC(=O)CC1 | 3.5%
COc1cccc(C(CC(=O)NC2CCCCC2)c2c[nH]c3ccccc23)c1OC (stereo not drawn) | -0.9%
COc1cccc(N2C(=O)NC(=NC3CCCCC3)C23CCN([S+](C)(=O)[O-])C3)c1 (stereo not drawn) | 8.9%
CCOC(=O)C1=C(C)N=C2SC=C(CC(=O)NC(C)CC)N2C1c1cccc([N+](=O)[O-])c1 (stereo not drawn) | i
CSCC(=O)N1CCC(c2nnc(CN3CCN(C)CC3)n2C)CC1 | 3.4%
Cc1cnc(CC2CCN(C(=O)C3CC3)C2)n1CC1CC1 (stereo not drawn) | -13.6%
CCn1cc(S(=O)(=O)N2CCC(C(=O)N3CCCCCCNC(=O)CC3)CC2)cn1 | 1.8%
CC1(C)[C@H](Cc2cc(COc3ccccc3)on2)C[C@@H]1NC(=O)C1CCCC1 | i
Cc1cccc(OCC(=O)Nc2c(C(=O)N3CCN(c4ccccc4)CC3)oc3ccccc23)c1 | 11.2µM*
CN(C)c1ncnc2sc3c(c12)CCN(Cc1ccc2cc[nH]c2c1)C3 | 1.26µM*
Cc1nc2ncccn2c1C(=O)N1CCC2(CCCN(C)C2=O)C1 (stereo not drawn) | -3.9%
CCOCCN1C(=O)COC[C@@H]1[C@H](O)c1ccc(NC(=O)COC)cc1 | i
O=C(O)c1ccc2c(c1)CC(=O)N2Cc1ccc(F)cc1 | i
COc1cccc(CC2(CO)CCCNC2)c1 (stereo not drawn) | -26.5%
O=C(C1CCC(CNS(=O)(=O)c2cccs2)CC1)N1CCN(c2ccc(Cl)cc2)CC1 (stereo not drawn) | 12.6µM*
O=C(NC1CC1)c1ccc(CC2CCN(C(=O)c3ccc4ccccc4n3)CC2)cc1 | 2µM*

Source: PubChem BioAssay
